PubChem BioAssay (NCI)
Compounds without any hit were thinned out: in the full panel of roughly 83,000, 20% have a hit.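 Growth was measured after 48 h exposure to one concentration of compound in 96-well plates. Values under 10 count as active.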 Unmarked numbers belong to inactive results. Calls of active or inactive are those of the source.

Assays:
Assay in all cases: NCI-60 one-dose screen, 48 h (100 = growth as untreated, 0 = no growth, -100 = all killed)
Conditions in all cases: 10 µM unless noted
[1] = tested on: HCT-15 colon
[2] = tested on: HT29 colon
[3] = tested on: SNB-75 CNS
[4] = tested on: SNB-19 CNS
[5] = tested on: U251 CNS
[6] = tested on: PC-3 prostate
[7] = tested on: SK-MEL-5 melanoma
[8] = tested on: UACC-62 melanoma
[9] = tested on: LOX IMVI melanoma
[10] = tested on: SK-MEL-28 melanoma
[11] = tested on: SK-MEL-2 melanoma
[12] = tested on: EKVX NSCLC
[13] = tested on: SN12C renal
[14] = tested on: UO-31 renal
[15] = tested on: TK-10 renal
[16] = tested on: ACHN renal
[17] = tested on: A498 renal
[18] = tested on: CCRF-CEM leukemia
[19] = tested on: MOLT-4 leukemia

| SMILES | growth [1] | growth [2] | growth [3] | growth [4] | growth [5] | growth [6] | growth [7] | growth [8] | growth [9] | growth [10] | growth [11] | growth [12] | growth [13] | growth [14] | growth [15] | growth [16] | growth [17] | growth [18] | growth [19] |
| --- | --- | --- | --- | --- | --- | --- | --- | --- | --- | --- | --- | --- | --- | --- | --- | --- | --- | --- | --- |
| O=C(O)c1ccccc1C(=O)c1ccc(I)cc1 | 100% | 90% | 98.1% | 110% | 102% | 91.2% | 102% | 105% | 91% | 107% | 91.2% | 97.5% | 104% | 99.4% | 95.6% | 104% | 115% | 99.9% | 94.3% |
| CCCCCn1ncc(-c2c(O)c(O)cc3c(O)c(-c4c(C)cc5c(-c6cnn(CCCCC)n6)c(O)c(O)cc5c4O)c(C)cc23)n1 | 14% | -20.9% (active) | 34.2% | 22% | -33.3% (active) | -25.3% (active) | -49.2% (active) | -11.8% (active) | -40.7% (active) | 25.9% | 3.71% (active) | 9.87% (active) | 18.6% | -49.5% (active) | 10.2% | 6.56% (active) | 53% | 1.09% (active) | 6.44% (active) |
| O=C1CN(CCN2CC(=O)NC(=O)C2)CC(=O)N1 | 114% | 110% | 76.1% | 99% | 100% | 89.8% | 87% | 86.5% | 93.7% | 121% | 113% | 84.4% | 104% | 71.8% | 107% | 103% | 103% | 107% | 28.5% |
| Nc1nc(Nc2ccc(OCc3cccc(F)c3)cc2)c2c(n1)[nH]c1ccc(O)cc12 | -8.62% (active) | -84.2% (active) | -63.5% (active) | 12.3% | -91% (active) | 4.64% (active) | -78.1% (active) | -75.1% (active) | -96% (active) | -67.4% (active) | -63% (active) | 10.5% | -69.3% (active) | -93.5% (active) | -9.4% (active) | -26.8% (active) | 75.9% | -9.7% (active) | -28% (active) |
| COc1ccccc1N1CCN(CC(O)COc2c(Br)c(Br)c(Br)c3c2OC(C)(C)C3)CC1 (stereo unspecified) | 24.6% | 5.44% (active) | 71% | 60.8% | 52.7% | 18.9% | 7.43% (active) | 56.6% | 18.5% | 90.4% | 60.5% | 117% | 65.8% | 13.2% | 40.5% | 56.1% | 55.9% | -54.6% (active) | -36.7% (active) |
| Clc1ccc(CN2COc3c(ccc4cccnc34)C2)cc1Cl | 16.3% | 30.3% | 9.33% (active) | 18.5% | 9.29% (active) | 27.9% | -1% (active) | -38% (active) | 2.29% (active) | 33.5% | 11.8% | 1.43% (active) | 19.4% | -55.4% (active) | 25.9% | 4.57% (active) | 52.8% | -11.1% (active) |  |
| Clc1ccc2c(c1)nnn1c3ncccc3c(Br)c21 | 101% | 93.8% | -3.76% (active) | 89% | 59.4% | 78.6% | 77.3% | 58.3% | 77.5% | 109% | 93% | 29.2% | 91.9% | 58.9% | 78.8% | 78.4% | 70.5% | 86.4% | 115% |
| CCC1S/C(=N\N=C(/C)c2ccco2)N(c2ccccc2)C1=O (stereo unspecified) | 118% | 86.8% | 103% | 104% | 104% | 76.6% | 146% | 92% | 99.5% | 108% | 112% | 109% | 141% | 94.8% | 79.4% | 110% | 160% | -58.4% (active) | 78.7% |
| CC/C(=C(\CC)c1ccc(OCCN(CC)CC)cc1)c1ccc(OCCN(CC)CC)cc1 | 6.7% (active) | -0.437% (active) | 39.1% | 62.5% | 24.6% | 29% | -96.4% (active) | 10.9% | -5.77% (active) | -40.5% (active) | -8.16% (active) | 38% | 68.6% | 24.4% | 48.6% | 42.5% | 43.4% | 38.9% | 42.6% |
| CCC1S/C(=N\N=C(/C)c2cc3ccccc3o2)N(c2ccccc2)C1=O (stereo unspecified) | 107% | 98% | 102% | 100% | 96.7% | 81.7% | 83.9% | 79.5% | 93.7% | 114% | 99.6% | 135% | 120% | 75.9% | 108% | 100% | 136% | -72.8% (active) | -80.8% (active) |
| Nc1nc2ccc(CNc3ccc(C(=O)NC(CC(=O)O)C(=O)O)cc3)cc2c(=O)[nH]1 (stereo unspecified) | 39.8% | 18.6% | 70.4% | 62.6% | 49.5% | 33.1% | 30% | 31.6% | 19.5% | 106% | 51.9% | 63.6% | 41.3% | 16.9% | 82% | 33.1% | 93.1% | 23.2% | 30.4% |
| COc1cc2nc(C(=O)N3CCCCC3)cc(Nc3ccccc3)c2cc1OC | 102% | 104% | 97.5% | 104% | 102% | 114% | 95.6% | 104% | 94.9% | 110% | 99.5% | 97.3% | 98.9% | 82.4% | 98.6% | 96.4% | 91% | 101% | 97.3% |
| COc1cc(-c2nc3ccccc3s2)ccc1OCc1nc2n(n1)S(=O)(=O)c1ccccc1N2C | 91.5% | 100% | 41% | 91% | 73.2% | 80.8% | 82.1% | 103% | 72.3% | 103% | 85.9% | 53.6% | 107% | 72.8% | 87.8% | 94.3% | 89.9% | 4.89% (active) | 89.1% |
| COc1ccc(C2CC(c3cc(Cl)c(C)cc3OC)=NN2c2ccc(S(N)(=O)=O)cc2)cc1OC (stereo unspecified) | 75.9% | 78.7% | 83.6% | 101% | 78.4% | 52.3% | 84.6% | 65.1% | 77.9% | 108% | 95.8% | 80.6% | 87.4% | 59.1% | 113% | 84% | 112% |  |  |
| Fc1ccc(/C=N/n2c(-c3cc(Cl)cc(Cl)c3Cl)nn(CNc3ccc(Cl)nn3)c2=S)cc1 | 110% | 103% | 99.4% | 101% | 90% | 86.7% | 102% | 86.7% | 96.8% | 108% | 98.1% | 104% | 102% | 89.4% | 103% | 104% | 105% | -70.4% (active) | 75.1% |
| C=C1C(=O)O[C@H]2[C@H]1CC/C(COC(=O)c1ccc(Br)cc1)=C\CC[C@@]1(C)O[C@@H]21 | -26.3% (active) | -51.8% (active) | 56% | 24% | 4.28% (active) | 20.3% | 8.33% (active) | -52.4% (active) | -94.6% (active) | -27% (active) | -24.5% (active) | -41.3% (active) | -22% (active) | -89.8% (active) | 8.28% (active) | -93.4% (active) | 100% | -17.5% (active) | -27.2% (active) |
